These results are taken from paper PMC11006913.

Holding throughout (experiment): PBM; 200 nM protein, PBS
Common to all, as to conditions: dsDNA, one strand shown

Experiment [1] deals with ALX1 (Homo sapiens, UniProt Q15699 118-204, L144V).
Experiment [2] has as its target ALX1 (Homo sapiens, UniProt Q15699 118-204, L144R).
For experiment [3], the target named is ALX1 (Homo sapiens, UniProt Q15699 118-204).
Experiment [4] addresses MSX2 (Homo sapiens, UniProt P35548 130-214, R199I).
Experiment [5] concerns the target MSX2 (Homo sapiens, UniProt P35548 130-214).
Experiment [6] concerns the target MSX2 (Homo sapiens, UniProt P35548 130-214, F161Y).
Experiment [7] addresses VAX1 (Homo sapiens, UniProt Q5SQQ9 86-172).
In experiment [8] the target is VAX1 (Homo sapiens, UniProt Q5SQQ9 86-172, T142I).
VAX1 (Homo sapiens, UniProt Q5SQQ9 86-172, T142I), sequence (Q5SQQ9 86-172 T142I): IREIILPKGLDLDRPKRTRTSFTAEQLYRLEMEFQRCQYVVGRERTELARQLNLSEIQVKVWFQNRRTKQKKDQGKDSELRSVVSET
Experiment [9] has as its target VAX1 (Homo sapiens, UniProt Q5SQQ9 86-172, K157R).

ALX1 (Homo sapiens, UniProt Q15699 118-204), sequence (Q15699 118-204): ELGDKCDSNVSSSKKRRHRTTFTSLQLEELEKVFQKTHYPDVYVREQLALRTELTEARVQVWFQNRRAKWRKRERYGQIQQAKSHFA
ALX1 (Homo sapiens, UniProt Q15699 118-204, L144R), sequence (Q15699 118-204 L144R): as the sequence (Q15699 118-204) above, with L27R counted along it
ALX1 (Homo sapiens, UniProt Q15699 118-204, L144V), sequence (Q15699 118-204 L144V): as the sequence (Q15699 118-204) above, with L27V counted along it
MSX2 (Homo sapiens, UniProt P35548 130-214, R199I), sequence (P35548 130-214 R199I): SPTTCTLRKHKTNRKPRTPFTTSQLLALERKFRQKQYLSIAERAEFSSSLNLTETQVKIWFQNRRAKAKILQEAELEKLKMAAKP
MSX2 (Homo sapiens, UniProt P35548 130-214, F161Y), sequence (P35548 130-214 F161Y): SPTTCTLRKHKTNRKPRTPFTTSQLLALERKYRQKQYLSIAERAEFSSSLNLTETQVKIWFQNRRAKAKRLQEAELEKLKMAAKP
MSX2 (Homo sapiens, UniProt P35548 130-214), sequence (P35548 130-214): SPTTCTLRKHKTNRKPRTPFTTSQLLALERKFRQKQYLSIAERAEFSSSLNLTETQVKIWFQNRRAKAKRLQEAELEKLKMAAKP
VAX1 (Homo sapiens, UniProt Q5SQQ9 86-172), sequence (Q5SQQ9 86-172): as the sequence (Q5SQQ9 86-172 T142I) above, with I57T counted along it
VAX1 (Homo sapiens, UniProt Q5SQQ9 86-172, K157R), sequence (Q5SQQ9 86-172 K157R): as the sequence (Q5SQQ9 86-172 T142I) above, with I57T, K72R counted along it

ATTGGAAA: the binding signal is 8.46 upbm affinity estimate (log intensity, higher = more binding, comparable within an allelic series) with ALX1 [1]; 8.23 upbm affinity estimate (log intensity, higher = more binding, comparable within an allelic series) with ALX1 [2]; 8.59 upbm affinity estimate (log intensity, higher = more binding, comparable within an allelic series) in the experiment with ALX1 [3].

Regarding CATTAAAG, the binding signal was 9.86 upbm affinity estimate (log intensity, higher = more binding, comparable within an allelic series) with ALX1 [1]; 9.67 upbm affinity estimate (log intensity, higher = more binding, comparable within an allelic series) with ALX1 [2]; 10.1 upbm affinity estimate (log intensity, higher = more binding, comparable within an allelic series) with ALX1 [3].

On to ACTTTAAA, for which the binding signal in the experiment with ALX1 [1] is 8.62 upbm affinity estimate (log intensity, higher = more binding, comparable within an allelic series); in the experiment with ALX1 [2], 8.74 upbm affinity estimate (log intensity, higher = more binding, comparable within an allelic series); in the experiment with ALX1 [3] it was 8.8 upbm affinity estimate (log intensity, higher = more binding, comparable within an allelic series).

ATGTGTAA: the binding signal with ALX1 [1] is 8.64 upbm affinity estimate (log intensity, higher = more binding, comparable within an allelic series); in the experiment with ALX1 [2] it was 8.5 upbm affinity estimate (log intensity, higher = more binding, comparable within an allelic series); in the experiment with ALX1 [3], 8.88 upbm affinity estimate (log intensity, higher = more binding, comparable within an allelic series).

Regarding ATTAAGAA, the binding signal with MSX2 [4] was 11.3 upbm affinity estimate (log intensity, higher = more binding, comparable within an allelic series); with MSX2 [5] it was 12 upbm affinity estimate (log intensity, higher = more binding, comparable within an allelic series); with MSX2 [6] it was 11.7 upbm affinity estimate (log intensity, higher = more binding, comparable within an allelic series).

As to AGGCCGGG, the binding signal is 6.61 upbm affinity estimate (log intensity, higher = more binding, comparable within an allelic series) in the experiment with ALX1 [1]; 6.52 upbm affinity estimate (log intensity, higher = more binding, comparable within an allelic series) in the experiment with ALX1 [2]; 6.99 upbm affinity estimate (log intensity, higher = more binding, comparable within an allelic series) in the experiment with VAX1 [7]; 7.01 upbm affinity estimate (log intensity, higher = more binding, comparable within an allelic series) in the experiment with VAX1 [8]; 6.54 upbm affinity estimate (log intensity, higher = more binding, comparable within an allelic series) with ALX1 [3]; 7.01 upbm affinity estimate (log intensity, higher = more binding, comparable within an allelic series) with VAX1 [9].

Take CATTTTGA: the binding signal was 10.3 upbm affinity estimate (log intensity, higher = more binding, comparable within an allelic series) in the experiment with MSX2 [4]; 10.6 upbm affinity estimate (log intensity, higher = more binding, comparable within an allelic series) with MSX2 [5]; 10.5 upbm affinity estimate (log intensity, higher = more binding, comparable within an allelic series) with MSX2 [6].

As for AATTACTG, the binding signal was 12.1 upbm affinity estimate (log intensity, higher = more binding, comparable within an allelic series) with MSX2 [4]; 13.3 upbm affinity estimate (log intensity, higher = more binding, comparable within an allelic series) with MSX2 [5]; 12.9 upbm affinity estimate (log intensity, higher = more binding, comparable within an allelic series) with MSX2 [6].

Take CGGGTGAG: the binding signal with ALX1 [1] was 6.48 upbm affinity estimate (log intensity, higher = more binding, comparable within an allelic series); with ALX1 [2], 6.58 upbm affinity estimate (log intensity, higher = more binding, comparable within an allelic series); with ALX1 [3] it was 6.62 upbm affinity estimate (log intensity, higher = more binding, comparable within an allelic series).

AATGAACC: the binding signal was 8.42 upbm affinity estimate (log intensity, higher = more binding, comparable within an allelic series) with ALX1 [1]; 8.46 upbm affinity estimate (log intensity, higher = more binding, comparable within an allelic series) with ALX1 [2]; 8.7 upbm affinity estimate (log intensity, higher = more binding, comparable within an allelic series) in the experiment with ALX1 [3].

Take GACTCGAC: the binding signal in the experiment with ALX1 [1] was 6.55 upbm affinity estimate (log intensity, higher = more binding, comparable within an allelic series); with ALX1 [2], 6.63 upbm affinity estimate (log intensity, higher = more binding, comparable within an allelic series); with ALX1 [3], 6.64 upbm affinity estimate (log intensity, higher = more binding, comparable within an allelic series).

For CTCCTGGA, the binding signal with ALX1 [1] was 6.55 upbm affinity estimate (log intensity, higher = more binding, comparable within an allelic series); in the experiment with ALX1 [2], 6.53 upbm affinity estimate (log intensity, higher = more binding, comparable within an allelic series); in the experiment with ALX1 [3], 6.48 upbm affinity estimate (log intensity, higher = more binding, comparable within an allelic series).

For CAGCGAGA, the binding signal with ALX1 [1] was 6.61 upbm affinity estimate (log intensity, higher = more binding, comparable within an allelic series); with ALX1 [2], 6.49 upbm affinity estimate (log intensity, higher = more binding, comparable within an allelic series); with ALX1 [3], 6.63 upbm affinity estimate (log intensity, higher = more binding, comparable within an allelic series).

CACAGAGC: the binding signal in the experiment with ALX1 [1] is 6.53 upbm affinity estimate (log intensity, higher = more binding, comparable within an allelic series); with ALX1 [2], 6.53 upbm affinity estimate (log intensity, higher = more binding, comparable within an allelic series); in the experiment with ALX1 [3], 6.59 upbm affinity estimate (log intensity, higher = more binding, comparable within an allelic series).

With AGGCAAAT, the binding signal is 8.05 upbm affinity estimate (log intensity, higher = more binding, comparable within an allelic series) with ALX1 [1]; 7.93 upbm affinity estimate (log intensity, higher = more binding, comparable within an allelic series) in the experiment with ALX1 [2]; 8.18 upbm affinity estimate (log intensity, higher = more binding, comparable within an allelic series) with ALX1 [3].

Turning to ACCCGCTC, the binding signal in the experiment with ALX1 [1] was 6.49 upbm affinity estimate (log intensity, higher = more binding, comparable within an allelic series); with ALX1 [2], 6.49 upbm affinity estimate (log intensity, higher = more binding, comparable within an allelic series); with ALX1 [3] it was 6.43 upbm affinity estimate (log intensity, higher = more binding, comparable within an allelic series).

CTAGCTGC: the binding signal is 6.42 upbm affinity estimate (log intensity, higher = more binding, comparable within an allelic series) in the experiment with ALX1 [1]; 6.45 upbm affinity estimate (log intensity, higher = more binding, comparable within an allelic series) with ALX1 [2]; 6.31 upbm affinity estimate (log intensity, higher = more binding, comparable within an allelic series) with ALX1 [3].

Turning to ATTTATCG, the binding signal is 8.96 upbm affinity estimate (log intensity, higher = more binding, comparable within an allelic series) with ALX1 [1]; 8.71 upbm affinity estimate (log intensity, higher = more binding, comparable within an allelic series) with ALX1 [2]; 9.21 upbm affinity estimate (log intensity, higher = more binding, comparable within an allelic series) with ALX1 [3].

For the sequence CGACAGGC, the binding signal with ALX1 [1] was 6.36 upbm affinity estimate (log intensity, higher = more binding, comparable within an allelic series); with ALX1 [2] it was 6.36 upbm affinity estimate (log intensity, higher = more binding, comparable within an allelic series); in the experiment with ALX1 [3], 6.15 upbm affinity estimate (log intensity, higher = more binding, comparable within an allelic series).

For the sequence CCCCCCCC, the binding signal with ALX1 [1] is 6.17 upbm affinity estimate (log intensity, higher = more binding, comparable within an allelic series); with ALX1 [2], 6 upbm affinity estimate (log intensity, higher = more binding, comparable within an allelic series); with ALX1 [3], 6.16 upbm affinity estimate (log intensity, higher = more binding, comparable within an allelic series).

For the sequence CGGCCGAG, the binding signal is 6.33 upbm affinity estimate (log intensity, higher = more binding, comparable within an allelic series) with ALX1 [1]; 6.51 upbm affinity estimate (log intensity, higher = more binding, comparable within an allelic series) with ALX1 [2]; 6.15 upbm affinity estimate (log intensity, higher = more binding, comparable within an allelic series) with ALX1 [3].

ATTTAGTA: the binding signal with ALX1 [1] was 9.39 upbm affinity estimate (log intensity, higher = more binding, comparable within an allelic series); in the experiment with ALX1 [2], 9.22 upbm affinity estimate (log intensity, higher = more binding, comparable within an allelic series); in the experiment with ALX1 [3], 9.79 upbm affinity estimate (log intensity, higher = more binding, comparable within an allelic series).

Take GGACCCAC: the binding signal with ALX1 [1] is 6.45 upbm affinity estimate (log intensity, higher = more binding, comparable within an allelic series); in the experiment with ALX1 [2], 6.3 upbm affinity estimate (log intensity, higher = more binding, comparable within an allelic series); with ALX1 [3], 6.26 upbm affinity estimate (log intensity, higher = more binding, comparable within an allelic series).

In the case of CCAGCGGC, the binding signal with ALX1 [1] is 6.38 upbm affinity estimate (log intensity, higher = more binding, comparable within an allelic series); with ALX1 [2] it was 6.67 upbm affinity estimate (log intensity, higher = more binding, comparable within an allelic series); with ALX1 [3] it was 6.48 upbm affinity estimate (log intensity, higher = more binding, comparable within an allelic series).

As for CTGCTAGC, the binding signal is 6.36 upbm affinity estimate (log intensity, higher = more binding, comparable within an allelic series) with ALX1 [1]; 6.39 upbm affinity estimate (log intensity, higher = more binding, comparable within an allelic series) in the experiment with ALX1 [2]; 6.42 upbm affinity estimate (log intensity, higher = more binding, comparable within an allelic series) in the experiment with ALX1 [3].

CAGACTGG: the binding signal was 6.33 upbm affinity estimate (log intensity, higher = more binding, comparable within an allelic series) in the experiment with ALX1 [1]; 6.4 upbm affinity estimate (log intensity, higher = more binding, comparable within an allelic series) in the experiment with ALX1 [2]; 6.39 upbm affinity estimate (log intensity, higher = more binding, comparable within an allelic series) with ALX1 [3].

Take CTGAATTC: the binding signal with ALX1 [1] is 7.73 upbm affinity estimate (log intensity, higher = more binding, comparable within an allelic series); in the experiment with ALX1 [2], 7.6 upbm affinity estimate (log intensity, higher = more binding, comparable within an allelic series); with ALX1 [3] it was 7.82 upbm affinity estimate (log intensity, higher = more binding, comparable within an allelic series).

With ATTAAGCA, the binding signal with ALX1 [1] is 10.2 upbm affinity estimate (log intensity, higher = more binding, comparable within an allelic series); with ALX1 [2], 9.85 upbm affinity estimate (log intensity, higher = more binding, comparable within an allelic series); in the experiment with ALX1 [3], 10.5 upbm affinity estimate (log intensity, higher = more binding, comparable within an allelic series).

As for GGACGGCC, the binding signal with ALX1 [1] is 6.43 upbm affinity estimate (log intensity, higher = more binding, comparable within an allelic series); with ALX1 [2], 6.53 upbm affinity estimate (log intensity, higher = more binding, comparable within an allelic series); with ALX1 [3], 6.53 upbm affinity estimate (log intensity, higher = more binding, comparable within an allelic series).

As for TCTGTTAA, the binding signal with ALX1 [1] is 8.7 upbm affinity estimate (log intensity, higher = more binding, comparable within an allelic series); in the experiment with ALX1 [2] it was 8.61 upbm affinity estimate (log intensity, higher = more binding, comparable within an allelic series); with ALX1 [3] it was 9.01 upbm affinity estimate (log intensity, higher = more binding, comparable within an allelic series).

In the case of CCTTGCCG, the binding signal with ALX1 [1] is 6.69 upbm affinity estimate (log intensity, higher = more binding, comparable within an allelic series); with ALX1 [2] it was 6.58 upbm affinity estimate (log intensity, higher = more binding, comparable within an allelic series); with ALX1 [3] it was 6.55 upbm affinity estimate (log intensity, higher = more binding, comparable within an allelic series).
